# ± gives the standard deviation.
# T1: HaloTag-ATRX ADD domain (163-292)
# T1 chain: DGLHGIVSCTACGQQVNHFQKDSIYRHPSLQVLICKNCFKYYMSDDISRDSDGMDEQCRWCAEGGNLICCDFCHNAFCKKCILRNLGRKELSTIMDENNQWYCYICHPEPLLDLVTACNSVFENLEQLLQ
# Experiments:
# Test in all cases: peptide microarray binding signal (635 nm), min-max normalized on array (fraction of array maximum); higher = stronger binding
# Conditions in all cases: peptide region: H3 20-32
# [1] = biological target: T1, HaloTag-ATRX ADD domain (163-292)
# Method in brief: (§1)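 Two probe formats were used for 1 h at 4°C: biotin-labelled HaloTag reader fusions (10 nM to 1 μM) with streptavidin-Alexa Fluor 647, and rabbit histone antibodies (1:10,000 to 1:2,000) with anti-rabbit Alexa 647. Both were applied to nitrocellulose arrays of histone 13-mer peptide–cellulose conjugates printed in triplicate with a Cy3 tracer and blocked overnight at 4°C. Signal was read at 635 nm and misprints at 532 nm on an Axon GenePix 4000B. Binding signal is expressed as the triplicate-spot mean intensity, min-max scaled for each library.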
# [2] = biological target: HaloTag-ING2 PHD (mouse Ing2 200-280)
# Method in brief: as §1
# [3] = biological target: anti-H3K4me3 antibody ab8580
# Method in brief: as §1
# [4] = biological target: anti-H3K9me3 antibody ab8898
# Method in brief: as §1
# [5] = peptide modifications: H3K23ac H3K27me3, binder concentration: 1:2,000 dilution
# [6] = peptide modifications: H3K23ac H3K27me3, binder concentration: 1:10,000 dilution
# [7] = peptide modifications: H3K23me1 H3K27ac, binder concentration: 1:2,000 dilution
# [8] = peptide modifications: H3K23me1 H3K27ac, binder concentration: 1:10,000 dilution
# [9] = peptide modifications: H3K23me3 H3K27me1, binder concentration: 1:2,000 dilution
# [10] = peptide modifications: H3K23me3 H3K27me1, binder concentration: 1:10,000 dilution
# [11] = peptide modifications: H3K23me2 H3K27me1, binder concentration: 1:2,000 dilution
# [12] = peptide modifications: H3K23me2 H3K27me1, binder concentration: 1:10,000 dilution
# [13] = peptide modifications: H3K23me1, binder concentration: 1:2,000 dilution
# [14] = peptide modifications: H3K23me1, binder concentration: 1:10,000 dilution
# [15] = peptide modifications: H3K23me3 H3K27ac, binder concentration: 1:2,000 dilution
# [16] = peptide modifications: H3K23me3 H3K27ac, binder concentration: 1:10,000 dilution
# [17] = peptide modifications: H3K23me1 H3K27me3, binder concentration: 1:2,000 dilution
# [18] = peptide modifications: H3K23me1 H3K27me3, binder concentration: 1:10,000 dilution
# [19] = peptide modifications: H3K23me2, binder concentration: 1:2,000 dilution
# [20] = peptide modifications: H3K23me2, binder concentration: 1:10,000 dilution
# [21] = peptide modifications: H3K23ac H3K27me1, binder concentration: 1:2,000 dilution
# [22] = peptide modifications: H3K23ac H3K27me1, binder concentration: 1:10,000 dilution
# [23] = peptide modifications: H3K23me2 H3K27ac, binder concentration: 1:2,000 dilution
# [24] = peptide modifications: H3K23me2 H3K27ac, binder concentration: 1:10,000 dilution
binder,measurement,setting,value
LATKAARKSAPAT [H3 20-32 L A T Kac A A R Kme3 S A P A T],peptide microarray binding signal,"[1]; peptide modifications: H3K23ac H3K27me3, binder concentration: 50 nM",0.006363 ± 3.7e-05
same,peptide microarray binding signal,"[1]; peptide modifications: H3K23ac H3K27me3, binder concentration: 500 nM",0.00867 ± 0.00016
same,peptide microarray binding signal,"[2]; peptide modifications: H3K23ac H3K27me3, binder concentration: 10 nM",0.0207 ± 0.00046
same,peptide microarray binding signal,"[2]; peptide modifications: H3K23ac H3K27me3, binder concentration: 100 nM",0.0281 ± 0.00085
same,peptide microarray binding signal,[3]; [5],0.0464 ± 0.0087
same,peptide microarray binding signal,[3]; [6],0.044 ± 0.0054
same,peptide microarray binding signal,[4]; [5],0.253 ± 0.019
same,peptide microarray binding signal,[4]; [6],0.122 ± 0.0084
LATKAARKSAPAT [H3 20-32 L A T Kme A A R Kac S A P A T],peptide microarray binding signal,"[1]; peptide modifications: H3K23me1 H3K27ac, binder concentration: 50 nM",0.0232 ± 0.00051
same,peptide microarray binding signal,"[1]; peptide modifications: H3K23me1 H3K27ac, binder concentration: 500 nM",0.0506 ± 0.0021
same,peptide microarray binding signal,"[2]; peptide modifications: H3K23me1 H3K27ac, binder concentration: 10 nM",0.058 ± 0.0036
same,peptide microarray binding signal,"[2]; peptide modifications: H3K23me1 H3K27ac, binder concentration: 100 nM",0.0801 ± 0.006
same,peptide microarray binding signal,[3]; [7],0.0267 ± 0.0037
same,peptide microarray binding signal,[3]; [8],0.0268 ± 0.003
same,peptide microarray binding signal,[4]; [7],0.0161 ± 0.0018
same,peptide microarray binding signal,[4]; [8],0.0113 ± 0.0012
LATKAARKSAPAT [H3 20-32 L A T Kme3 A A R Kme S A P A T],peptide microarray binding signal,"[1]; peptide modifications: H3K23me3 H3K27me1, binder concentration: 50 nM",0.00426 ± 0.00018
same,peptide microarray binding signal,"[1]; peptide modifications: H3K23me3 H3K27me1, binder concentration: 500 nM",0.00776 ± 0.00023
same,peptide microarray binding signal,"[2]; peptide modifications: H3K23me3 H3K27me1, binder concentration: 10 nM",0.0209 ± 0.0012
same,peptide microarray binding signal,"[2]; peptide modifications: H3K23me3 H3K27me1, binder concentration: 100 nM",0.0322 ± 0.00049
same,peptide microarray binding signal,[3]; [9],0.0821 ± 0.0052
same,peptide microarray binding signal,[3]; [10],0.0667 ± 0.0068
same,peptide microarray binding signal,[4]; [9],0.0232 ± 0.0031
same,peptide microarray binding signal,[4]; [10],0.0156 ± 0.0017
LATKAARKSAPAT [H3 20-32 L A T Kme2 A A R Kme S A P A T],peptide microarray binding signal,"[1]; peptide modifications: H3K23me2 H3K27me1, binder concentration: 50 nM",0.00715 ± 0.00054
same,peptide microarray binding signal,"[1]; peptide modifications: H3K23me2 H3K27me1, binder concentration: 500 nM",0.0135 ± 0.00043
same,peptide microarray binding signal,"[2]; peptide modifications: H3K23me2 H3K27me1, binder concentration: 10 nM",0.0174 ± 0.00096
same,peptide microarray binding signal,"[2]; peptide modifications: H3K23me2 H3K27me1, binder concentration: 100 nM",0.0216 ± 0.00093
same,peptide microarray binding signal,[3]; [11],0.00978 ± 0.0012
same,peptide microarray binding signal,[3]; [12],0.0104 ± 0.00071
same,peptide microarray binding signal,[4]; [11],0.00618 ± 0.00062
same,peptide microarray binding signal,[4]; [12],0.00628 ± 0.00021
LATKAARKSAPAT [H3 20-32 L A T Kme A A R K S A P A T],peptide microarray binding signal,"[1]; peptide modifications: H3K23me1, binder concentration: 50 nM",0.0042 ± 0.00011
same,peptide microarray binding signal,"[1]; peptide modifications: H3K23me1, binder concentration: 500 nM",0.00714 ± 0.00042
same,peptide microarray binding signal,"[2]; peptide modifications: H3K23me1, binder concentration: 10 nM",0.0107 ± 0.00011
same,peptide microarray binding signal,"[2]; peptide modifications: H3K23me1, binder concentration: 100 nM",0.0176 ± 0.00097
same,peptide microarray binding signal,[3]; [13],0.00564 ± 0.0011
same,peptide microarray binding signal,[3]; [14],0.0116 ± 0.0039
same,peptide microarray binding signal,[4]; [13],0.00267 ± 0.00032
same,peptide microarray binding signal,[4]; [14],0.00242 ± 0.00013
LATKAARKSAPAT [H3 20-32 L A T Kme3 A A R Kac S A P A T],peptide microarray binding signal,"[1]; peptide modifications: H3K23me3 H3K27ac, binder concentration: 50 nM",0.00665 ± 0.00019
same,peptide microarray binding signal,"[1]; peptide modifications: H3K23me3 H3K27ac, binder concentration: 500 nM",0.0131 ± 0.00029
same,peptide microarray binding signal,"[2]; peptide modifications: H3K23me3 H3K27ac, binder concentration: 10 nM",0.0614 ± 0.0049
same,peptide microarray binding signal,"[2]; peptide modifications: H3K23me3 H3K27ac, binder concentration: 100 nM",0.0929 ± 0.0012
same,peptide microarray binding signal,[3]; [15],0.18 ± 0.021
same,peptide microarray binding signal,[3]; [16],0.218 ± 0.01
same,peptide microarray binding signal,[4]; [15],0.11 ± 0.011
same,peptide microarray binding signal,[4]; [16],0.042 ± 0.002
LATKAARKSAPAT [H3 20-32 L A T Kme A A R Kme3 S A P A T],peptide microarray binding signal,"[1]; peptide modifications: H3K23me1 H3K27me3, binder concentration: 50 nM",0.005266 ± 3.8e-05
same,peptide microarray binding signal,"[1]; peptide modifications: H3K23me1 H3K27me3, binder concentration: 500 nM",0.00848 ± 0.00016
same,peptide microarray binding signal,"[2]; peptide modifications: H3K23me1 H3K27me3, binder concentration: 10 nM",0.0135 ± 0.00027
same,peptide microarray binding signal,"[2]; peptide modifications: H3K23me1 H3K27me3, binder concentration: 100 nM",0.01991 ± 8.1e-05
same,peptide microarray binding signal,[3]; [17],0.0287 ± 0.0026
same,peptide microarray binding signal,[3]; [18],0.0313 ± 0.0019
same,peptide microarray binding signal,[4]; [17],0.078 ± 0.0011
same,peptide microarray binding signal,[4]; [18],0.0363 ± 0.0019
LATKAARKSAPAT [H3 20-32 L A T Kme2 A A R K S A P A T],peptide microarray binding signal,"[1]; peptide modifications: H3K23me2, binder concentration: 50 nM",0.00671 ± 0.00021
same,peptide microarray binding signal,"[1]; peptide modifications: H3K23me2, binder concentration: 500 nM",0.0138 ± 0.00038
same,peptide microarray binding signal,"[2]; peptide modifications: H3K23me2, binder concentration: 10 nM",0.0263 ± 0.0081
same,peptide microarray binding signal,"[2]; peptide modifications: H3K23me2, binder concentration: 100 nM",0.0536 ± 0.02
same,peptide microarray binding signal,[3]; [19],0.00836 ± 0.0018
same,peptide microarray binding signal,[3]; [20],0.0156 ± 0.0071
same,peptide microarray binding signal,[4]; [19],0.00609 ± 0.0003
same,peptide microarray binding signal,[4]; [20],0.00479 ± 0.00052
LATKAARKSAPAT [H3 20-32 L A T Kac A A R Kme S A P A T],peptide microarray binding signal,"[1]; peptide modifications: H3K23ac H3K27me1, binder concentration: 50 nM",0.0068 ± 0.00024
same,peptide microarray binding signal,"[1]; peptide modifications: H3K23ac H3K27me1, binder concentration: 500 nM",0.0141 ± 0.0013
same,peptide microarray binding signal,"[2]; peptide modifications: H3K23ac H3K27me1, binder concentration: 10 nM",0.0291 ± 0.00095
same,peptide microarray binding signal,"[2]; peptide modifications: H3K23ac H3K27me1, binder concentration: 100 nM",0.0373 ± 0.0027
same,peptide microarray binding signal,[3]; [21],0.0154 ± 0.0014
same,peptide microarray binding signal,[3]; [22],0.0175 ± 0.003
same,peptide microarray binding signal,[4]; [21],0.00459 ± 0.00035
same,peptide microarray binding signal,[4]; [22],0.00513 ± 0.00045
LATKAARKSAPAT [H3 20-32 L A T Kme2 A A R Kac S A P A T],peptide microarray binding signal,"[1]; peptide modifications: H3K23me2 H3K27ac, binder concentration: 50 nM",0.008464 ± 6.7e-05
same,peptide microarray binding signal,"[1]; peptide modifications: H3K23me2 H3K27ac, binder concentration: 500 nM",0.01538 ± 0.00011
same,peptide microarray binding signal,"[2]; peptide modifications: H3K23me2 H3K27ac, binder concentration: 10 nM",0.0514 ± 0.0022
same,peptide microarray binding signal,"[2]; peptide modifications: H3K23me2 H3K27ac, binder concentration: 100 nM",0.0701 ± 0.0049
same,peptide microarray binding signal,[3]; [23],0.0156 ± 0.00055
same,peptide microarray binding signal,[3]; [24],0.0145 ± 0.00025
same,peptide microarray binding signal,[4]; [23],0.0072 ± 0.0012
same,peptide microarray binding signal,[4]; [24],0.00513 ± 0.00017
